# Screening results from PubChem BioAssay.
# Cav3 T inh = Cav3.2 calcium influx blockers – cell-based, Fluo-4 calcium fluorescence, FDSS, MLSMR library, primary screen; Cav3.2-expressing cells; stronger effect = lower value; B-score at 10 µM; 100,000 compounds, 4% hits; AID 449739, 2010;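 active = single-dose well whose peak fluorescence ratio is a statistical outlier from its plate by either plate-standardised score or position-corrected B-score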
# M1 ag = M1 muscarinic receptor agonists, primary screen, CHO-M1 cells, Fluo-4 calcium, agonist mode; B-score at 10 µM; 64,000 compounds, 3% hits; Muscarinic acetylcholine receptor M1; AID 626, 2007; Fluo-4 calcium fluorescence; stronger effect = higher value;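 active = fluorescence rise, raw or as B-score row- and column-corrected plate score, outside the 99.7% band of its plate's samples, either direction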
# PLAP activator = PLAP enzyme activators, biochemical, luminescence, HTS | Alkaline phosphatase, placental type (Homo sapiens), P05187 | AID 696, 2007 | purified PLAP enzyme, luminescent substrate read-out; stronger effect = higher value | activation fold at 20 µM | 96,000 compounds, 1.2% hits; in the data active = activation fold above about 2
# Target sequence (P05187 whole entry, looked up): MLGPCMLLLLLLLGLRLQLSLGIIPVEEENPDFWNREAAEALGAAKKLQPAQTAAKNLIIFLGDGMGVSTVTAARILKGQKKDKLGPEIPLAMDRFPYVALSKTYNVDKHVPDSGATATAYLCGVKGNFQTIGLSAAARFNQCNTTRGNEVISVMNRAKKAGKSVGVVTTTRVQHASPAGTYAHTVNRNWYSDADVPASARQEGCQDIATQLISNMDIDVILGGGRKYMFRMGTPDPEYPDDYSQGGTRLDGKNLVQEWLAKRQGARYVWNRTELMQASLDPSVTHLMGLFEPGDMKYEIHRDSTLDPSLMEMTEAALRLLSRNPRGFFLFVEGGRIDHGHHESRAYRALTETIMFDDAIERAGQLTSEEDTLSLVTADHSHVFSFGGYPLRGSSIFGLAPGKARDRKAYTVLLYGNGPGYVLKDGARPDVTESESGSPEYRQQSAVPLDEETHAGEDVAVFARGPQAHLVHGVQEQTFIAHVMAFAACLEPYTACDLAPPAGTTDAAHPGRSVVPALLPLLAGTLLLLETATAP
# M1 antag = antagonists of rat M1 muscarinic receptor. CHO-M1 cells, Fluo-4 calcium, ACh EC80 antagonist mode; stronger effect = lower value. B-score at 10 µM. 64,000 compounds, 3.4% hits;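 active = calcium fluorescence response, raw or row-and-column corrected B-score, differing from the plate sample mean either way at a set confidence level, mostly lower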
# M1 antag confirm = rat M1 muscarinic receptor antagonists, confirmation, CHO cells, Fluo-4 calcium, duplicate | shares compounds with M1 antag | ACh EC80 antagonism; stronger effect = lower value | calcium response (max-min fluorescence) at 10 µM | 1,700 compounds, 43% hits;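 active = calcium response below the same-plate mean of wells given acetylcholine alone at its 80%-effect dose, minus 3 SD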;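 also: raw fluorescence intensity difference in arbitrary instrument units and not normalized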
# mGluR4 antag = human mGluR4 response to M1 antagonist hits, M1 allosteric modulator project, cell-based, antagonist mode, secondary assay 1. 1,700 compounds, 0.9% hits. fluorescence response (max-min) at 10 µM. shares compounds with M1 antag. AID 678, 2007. CHO-mGluR4 calcium flux, Fluo-4 fluorescence, glutamate EC80; stronger effect = lower value;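 active = fluorescence response below the plate's average for near-maximal glutamate wells, less 3 SD of those wells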;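 also: raw unnormalized fluorescence span taken in the window right after glutamate addition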
# Starred values were filed as active, the others as inactive; . = no result given. This is a sample that favours compounds with a hit; in the whole collection about 7.6% have one here.
SMILES,Cav3 T inh,M1 ag,PLAP activator,M1 antag,M1 antag confirm,mGluR4 antag
Cc1cc2nc(SCCN3CCCC3)[nH]c2cc1C,1.82,0.56,1.2,-1.91*,440,185
CCCCn1nnc(NC(=O)Cc2ccc(Cl)cc2)n1,-1.54,1.61,1.1,-0.377,.,.
CN(C)CCCOC(=O)C1c2ccccc2Oc2ccccc21,0.0119,-1.1,1.2,-12.3*,22.3*,243
COc1cc(OC)c(NC(=O)CCc2nc(-c3cccs3)no2)cc1Cl,-1.91,0.0175,1.3,1.08,.,.
CC(=O)OCc1c(COC(C)=O)[n+](=O)c2ccccc2n1[O-],-0.14,-0.0693,1,-2.62*,634,267
COC(=O)Nc1ccc2c(c1)N(C(=O)CCN1CCOCC1)c1ccccc1S2,0.998,-0.295,1.7,-5.2*,495*,248
Clc1ccc(CN2C3=NCCN3c3ccccc32)cc1Cl,-1.32,-1.47,1.2,-3.22*,399*,247
Cc1sc2ncnc(NCC(c3ccco3)N(C)C)c2c1C (stereo not drawn),1.63,-0.81,.,-21.4*,582,245
COc1ccc(OC)c(S(=O)(=O)NC(C)(C)C)c1,-0.0362,.,0.8,.,.,.
Cc1ccc(-n2ncc(C#N)c2/N=C/N2CCCCCC2)cc1,-3.1,0.503,1.4,-1.99*,560*,196
S=C(NCc1ccccc1)NCc1ccccc1,-1.12,.,0.7,.,.,.
COc1ccc(-n2c(SCC(=O)N3CCCC3)nc3c([nH]c4ccccc43)c2=O)cc1,.,-0.885,.,-0.0311,.,.
CC(=O)N=c1sc2cc(C)ccc2n1C,0.342,-0.743,1.1,0.542,.,.
Cn1c(COc2ccccc2)nnc1SCCC(=O)Nc1ccccc1,0.368,1.11,0.9,0.0619,.,.
COc1ccc(-c2oc(NC(=O)CSc3ncn[nH]3)c(C#N)c2-c2ccc(OC)cc2)cc1,-0.152,.,1,.,.,.
COc1ccccc1C(c1nnnn1C1CCCC1)N1CCN2CCCC2C1 (stereo not drawn),0.133,0.927,1.3,-3.77*,473*,251
Cc1cc(C(=O)NCCCN2CCCC2=O)no1,0.664,0.0789,1,.,.,.
COc1ccc2c(c1)[n+](=O)c(C(C)=O)c(C)n2[O-],1.1,.,0.9,.,.,.
CN(CCC#N)C(=O)COC(=O)c1ccc(Cl)c(S(N)(=O)=O)c1,0.0645,0.32,0.9,-12.3*,642,226
O=CN1CCN(C(C(=O)NC2CCCC2)c2ccc(Cl)cc2)CC1 (stereo not drawn),0.508,-0.12,1.3,-0.0711,.,.
Cn1c(-c2ccc3c(c2)OCO3)cnc1NCc1ccccc1,-2.66,0.0775,1.2,-5.3*,295*,182
CC1CCN(C(=O)N2c3ccccc3Sc3ccccc32)CC1,0.113,.,1,.,.,.
CC(=O)Nc1cc(C(=O)N2CCN(C)CC2)ccc1Sc1ccc(C)cc1,1.27,.,1.8,.,.,.
COc1ccc(S(=O)(=O)Nc2ccc(O)c3ccccc23)cc1,-0.0771,-0.59,1.2,0.59,.,.
CN(C)c1ccc(C2C3=C(CCCC3=O)OC3=C2C(=O)CCC3)cc1,0.386,-0.158,1.3,-10.2*,400*,216
SMILES,Cav3 T inh,M1 ag,PLAP activator,M1 antag,M1 antag confirm,mGluR4 antag
Cc1ccc(SCCCCN2C(=O)NC(C)(C)C2=O)cc1,0.632,0.757,0.9,-2.06*,480,194
COC(=O)CSc1ncccc1-c1nc2ccccc2[nH]1,1.11,-0.523,0.9,-2.35*,682,231
O=C(CCC1CCCC1)NC1CCCCC1,0.00261,.,1.1,.,.,.
Cn1c(=O)c2c(nc(OCc3cccnc3)n2Cc2c(F)cccc2Cl)n(C)c1=O,2.77,0.736,0.8,-1.15*,509*,248
Cc1ccc(N2CCN(CCc3nc4cc(NS(C)(=O)=O)ccc4n3C)CC2)cc1,0.433,1.7,1.2,-3.75*,503*,234
COC(=O)CNC(=O)c1nn(-c2cccc(OC)c2)c(=O)c2ccccc12,.,-2.03,0.9,-0.0733,.,.
COc1ccc2nc(NC(=O)c3cnccn3)sc2c1,-0.0358,-1.93,1.4,-2.66*,616,171
O=C1CC(c2ccc(Cl)c(Cl)c2)CC(O)=C1C=NCCN1CCNCC1 (stereo not drawn),-1.95,0.208,1.6,-13.2*,173*,238
CCn1c(N)nc2ccccc21,1.07,-1.09,0.9,-2.53*,706,160
O=c1c2cc(Cl)ccc2nc2ccc(N3CCCC3)nn12,.,-0.577,.,0.134,.,.
CCCc1nc(SCC(=O)Nc2cc(C)on2)c2ccccc2n1,.,0.0168,0.9,0.43,.,.
COc1ccc(OC)c(NC(=O)Cn2cc(C(=O)c3ccco3)c3ccccc32)c1,-2.08,0.386,1,0.511,.,.
Cn1c(CCN2CCCCC2)nc2cc(NC(=O)NC3CCCCC3)ccc21,0.355,-0.333,1.3,-4.72*,263*,228
CN(C)CCCNc1oc(-c2cccc(Cl)c2)nc1C#N,0.601,-1.13,1.4,-0.185,.,.
c1ccc(Cn2nnnc2C(c2ccccc2)N2CCN(c3nc4ccccc4s3)CC2)cc1 (stereo not drawn),-0.0346,-1.42,1.4,-2.15*,623,241
CC(C)Cn1cc(C(=O)NCC2CCCO2)c2c3ccccc3n(C)c2c1=O (stereo not drawn),0.132,1.63,1.5,-5.92*,577,212
COc1ccc(Cl)cc1C(=O)NCC(c1ccco1)N1CCCC1 (stereo not drawn),0.666,-0.15,1.1,-4.64*,390*,236
Cn1c(=O)c2c(nc(SCCN3CCCCC3)n2Cc2ccccc2)n(C)c1=O,1.02,-1.11,1.8,-4.67*,246*,247
COC(=O)c1ccc(CSc2ccc3nnc(-c4cccc(F)c4)n3n2)o1,1.17,-0.257,1.1,-9.18*,216*,205
CCC(C)N(CCNC(=O)CC1Oc2ccc(C)cc2NC1=O)C1CCCCC1 (stereo not drawn),0.0125,-1.3,1.2,-8.78*,20.7*,208
N#Cc1c(-c2ccccc2)nc2n(c1=O)CCS2,-0.028,.,1,.,.,.
